In a collection of fitness landscapes (doi:10.1126/science.1257360) one finds enrichment ratio data, which are given here for 198 variants.

The full ranking holds about 140,000 sequences; the median of “enrichment ratio after two sorts for PhoP signalling” is about 0, and the highest 2% start at about 11. The full list was thinned out, with the highest values kept by preference. Some results are limits rather than exact numbers.

To fix the notation:
B1: PhoQ; a variant is named by its letters at X, in order, P23837 (parent)
chain: MKKLLRLFFPLSLRVRFLLATAAVVLVLSLAYGMVALIGYSVSFDKTTFRLLRGESNLFYTLAKWENNKLHVELPENIDKQSPTMTLIYDENGQLLWAQRDVPWLMKMIQPDWLKSNGFHEIEADVNDTSLLLSGDHSIQQQLQEVREDDDDAEMTHSVAVNVYPATSRMPKLTIVVVDTIPVELKSSYMVWSWFIYVLSANLLLVIPLLWVAAWWSLRPIEALAKEVRELEEHNRELLNPATTRELTSLVRNLNRLLKSERERYDKYRTTLTDLTHSLKTPLXXLQXXLRSLRSEKMSVSDAEPVMLEQISRISQQIGYYLHRASMRGGTLLSRELHPVAPLLDNLTSALNKVYQRKGVNISLDISPEISFVGEQNDFVEVMGNVLDNACKYCLEFVEISARQTDEHLYIVVEDDGPGIPLSKREVIFDRGQRVDTLRPGQGVGLAVAREITEQYEGKIVAGESMLGGARMEVIFGRQHSAPKDE

In this assay the parent is B1. As to the kind of experiment: enrichment ratio after two sorts for PhoP signalling (ratio (wild type AVST 3.29)); higher = more functional. To be noted: with PhoP (E. coli).
As to KINI, the enrichment ratio is at most 0.25.

For the variant SEPT, the enrichment ratio is at most 0.25.

As for NNGF, the enrichment ratio was at most 0.25.

Regarding LQLD, the enrichment ratio was at most 0.25.

Take NKMF: the enrichment ratio was at most 0.25.

In the case of QAHK, the enrichment ratio is at most 0.25.

On to QDHM, for which the enrichment ratio is at most 0.25.

For KANF, the enrichment ratio is at most 0.25.

With QAHM, the enrichment ratio amounted to 22.3.

Consider NANF, for which the enrichment ratio is at most 0.25.

Consider QANF, for which the enrichment ratio is 21.

For QQNF, the enrichment ratio was 16.3.

Turning to YAHM, the enrichment ratio was at most 0.25.

In the case of QLNF, the enrichment ratio was at most 0.25.

As to NQNF, the enrichment ratio is at most 0.25.

On to QAQF, for which the enrichment ratio is at most 0.25.

As to QAHF, the enrichment ratio was found to be 15.5.

Take HNRG: the enrichment ratio is at most 0.25.

On to WPAL, for which the enrichment ratio was at most 0.25.

Take GSVC: the enrichment ratio was at most 0.25.

For the variant LGSN, the enrichment ratio was at most 0.25.

For the variant MHVR, the enrichment ratio is at most 0.25.

Take WLSV: the enrichment ratio was at most 0.25.

As for WRAR, the enrichment ratio is at most 0.25.

Turning to KRNR, the enrichment ratio is at most 0.25.

For the variant ECFS, the enrichment ratio was at most 0.25.

As to CTNF, the enrichment ratio is at most 0.25.

On to TTNF, for which the enrichment ratio came to 6.07.

For the variant YTNF, the enrichment ratio was at most 0.25.

ATNF: the enrichment ratio was found to be 20.9.

For STNF, the enrichment ratio worked out at 12.6.

As for AHNF, the enrichment ratio stood at 9.49.

ANNF: the enrichment ratio is 12.9.

AINF: the enrichment ratio was determined as 1.66.

As to GTNF, the enrichment ratio is at most 0.25.

Take KYNF: the enrichment ratio is at most 0.25.

For the variant SCNF, the enrichment ratio was 14.3.

For SLNF, the enrichment ratio was found to be 1.82.

On to PREH, for which the enrichment ratio was at most 0.25.

For the variant GASC, the enrichment ratio was at most 0.25.

On to FFHE, for which the enrichment ratio was at most 0.25.

With DQPT, the enrichment ratio was at most 0.25.

In the case of LMDV, the enrichment ratio was at most 0.25.

With FSAH, the enrichment ratio was determined as 0.363.

Turning to SQND, the enrichment ratio is at most 0.25.

In the case of IRPQ, the enrichment ratio is at most 0.25.

YYNE: the enrichment ratio is at most 0.25.

Consider GEVM, for which the enrichment ratio was 13.6.

In the case of GEYY, the enrichment ratio is at most 0.25.

Turning to GEVY, the enrichment ratio is 15.9.

As for GEVA, the enrichment ratio was at most 0.25.

Take GEVG: the enrichment ratio was determined as 8.67.

GEGM: the enrichment ratio is at most 0.25.

Regarding ISQH, the enrichment ratio is at most 0.25.

Consider HWRW, for which the enrichment ratio is at most 0.25.

In the case of LGRG, the enrichment ratio was at most 0.25.

For the variant HLTF, the enrichment ratio was at most 0.25.

As to GIMD, the enrichment ratio was at most 0.25.

Regarding GIAM, the enrichment ratio is 33.4.

GMGM: the enrichment ratio is at most 0.25.

With GMAM, the enrichment ratio stood at 24.3.

As for TNCK, the enrichment ratio was at most 0.25.

Regarding TNAM, the enrichment ratio came out at 15.7.

Regarding NNAM, the enrichment ratio was at most 0.25.

For GIRM, the enrichment ratio is at most 0.25.

Take GMTM: the enrichment ratio was at most 0.25.

MNAM: the enrichment ratio was 1.4.

As for LNAM, the enrichment ratio was at most 0.25.

Take GNAM: the enrichment ratio turned out to be 35.8.

In the case of RPAK, the enrichment ratio is at most 0.25.

Regarding YHSF, the enrichment ratio was at most 0.25.

With QLDG, the enrichment ratio was at most 0.25.

Take PCCG: the enrichment ratio was at most 0.25.

Take DCDI: the enrichment ratio is at most 0.25.

For YLVR, the enrichment ratio is at most 0.25.

As to QLDF, the enrichment ratio was at most 0.25.

On to IHCL, for which the enrichment ratio was at most 0.25.

Regarding FHCR, the enrichment ratio was at most 0.25.

For VVAM, the enrichment ratio is at most 0.25.

On to LQPE, for which the enrichment ratio was at most 0.25.

In the case of YRAY, the enrichment ratio is at most 0.25.

With SGLA, the enrichment ratio was 8.41.

For the variant SGLT, the enrichment ratio amounted to 12.3.

On to SGNT, for which the enrichment ratio is at most 0.25.

Take SGLI: the enrichment ratio turned out to be 16.2.

On to SGDK, for which the enrichment ratio is at most 0.25.

Consider SGDN, for which the enrichment ratio is at most 0.25.

With KDVP, the enrichment ratio is at most 0.25.

For the variant RAKD, the enrichment ratio was at most 0.25.

For the variant ARSI, the enrichment ratio is at most 0.25.

Consider AQRK, for which the enrichment ratio was at most 0.25.

With AQSI, the enrichment ratio was 18.6.

Consider TKSI, for which the enrichment ratio turned out to be 14.9.

For the variant TISR, the enrichment ratio stood at 6.92.

For HKSI, the enrichment ratio is at most 0.25.

As for KKSI, the enrichment ratio was at most 0.25.

WISW: the enrichment ratio is at most 0.25.

As to TISK, the enrichment ratio stood at 3.65.

In the case of AISW, the enrichment ratio is 11.4.

Take TISI: the enrichment ratio was 16.9.

With ADSW, the enrichment ratio is at most 0.25.

Regarding SLDN, the enrichment ratio was at most 0.25.

As to QVPH, the enrichment ratio was at most 0.25.

As to WSQP, the enrichment ratio is at most 0.25.

Take DYLR: the enrichment ratio is at most 0.25.

On to WNLT, for which the enrichment ratio is at most 0.25.

As to RHIF, the enrichment ratio is at most 0.25.

In the case of HCDL, the enrichment ratio is at most 0.25.

Regarding AKSI, the enrichment ratio came to 22.7.

On to WISI, for which the enrichment ratio is at most 0.25.

For the variant AISI, the enrichment ratio is 22.

Turning to ADSI, the enrichment ratio is at most 0.25.

Turning to AHSI, the enrichment ratio is at most 0.25.

Consider AKDH, for which the enrichment ratio is at most 0.25.

Take ENLY: the enrichment ratio is at most 0.25.

On to RIVL, for which the enrichment ratio is at most 0.25.

With YQAH, the enrichment ratio was at most 0.25.

For the variant TFMT, the enrichment ratio is at most 0.25.

Consider GVLA, for which the enrichment ratio was 4.95.

With HGDK, the enrichment ratio was at most 0.25.

Take HGCS: the enrichment ratio is at most 0.25.

As for GNLI, the enrichment ratio was found to be 15.8.

For the variant NVLI, the enrichment ratio was at most 0.25.

Turning to LNLI, the enrichment ratio was at most 0.25.

HYLI: the enrichment ratio was at most 0.25.

Consider HGCK, for which the enrichment ratio was at most 0.25.

Take GVLI: the enrichment ratio came out at 15.6.

Turning to HGCI, the enrichment ratio stood at 17.9.

Consider HGLI, for which the enrichment ratio was found to be 13.3.

On to GILI, for which the enrichment ratio turned out to be 8.37.

Consider LTRF, for which the enrichment ratio was at most 0.25.

As for QPSN, the enrichment ratio is at most 0.25.

For PTQL, the enrichment ratio is at most 0.25.

Turning to YSHY, the enrichment ratio was at most 0.25.

FFLI: the enrichment ratio is at most 0.25.

QGDK: the enrichment ratio was at most 0.25.

On to CNLI, for which the enrichment ratio was determined as 12.7.

Regarding CFLI, the enrichment ratio was at most 0.25.

As for QGLI, the enrichment ratio was 13.3.

Consider WGLT, for which the enrichment ratio was at most 0.25.

In the case of TGLI, the enrichment ratio amounted to 12.2.

Regarding NGLI, the enrichment ratio came to 2.73.

For CNHF, the enrichment ratio was at most 0.25.

On to WGLA, for which the enrichment ratio is at most 0.25.

Regarding RGLI, the enrichment ratio is at most 0.25.

Take WGLI: the enrichment ratio was 13.6.

VTWM: the enrichment ratio is at most 0.25.

For QDLV, the enrichment ratio is at most 0.25.

Take WQPN: the enrichment ratio was at most 0.25.

As to FGKS, the enrichment ratio was at most 0.25.

As for AKLI, the enrichment ratio was found to be 4.91.

Take MGLS: the enrichment ratio was 5.14.

In the case of GGLI, the enrichment ratio was found to be 11.9.

For the variant MGLI, the enrichment ratio is 14.4.

For TKLI, the enrichment ratio stood at 13.

As for NILI, the enrichment ratio amounted to 0.917.

For the variant MKLI, the enrichment ratio is 3.78.

In the case of YHLI, the enrichment ratio is at most 0.25.

As to MGDK, the enrichment ratio is at most 0.25.

With PKIA, the enrichment ratio is at most 0.25.

NPEC: the enrichment ratio is at most 0.25.

With DYPI, the enrichment ratio is at most 0.25.

For HHAA, the enrichment ratio is at most 0.25.

For the variant VYEG, the enrichment ratio was at most 0.25.

With GTRK, the enrichment ratio is at most 0.25.

Turning to AKAK, the enrichment ratio is at most 0.25.

With DHNF, the enrichment ratio was at most 0.25.

Turning to WHAF, the enrichment ratio was at most 0.25.

With SGWI, the enrichment ratio came to 2.76.

As to SGVS, the enrichment ratio was 13.

Consider TGVN, for which the enrichment ratio worked out at 5.82.

For the variant SGPN, the enrichment ratio was at most 0.25.

Regarding SGQH, the enrichment ratio amounted to 11.9.

Consider SGGD, for which the enrichment ratio was at most 0.25.

With SGVG, the enrichment ratio came to 5.22.

As to SGVA, the enrichment ratio was determined as 19.

With SGVK, the enrichment ratio is at most 0.25.

SGVN: the enrichment ratio was 16.8.

As to SGQN, the enrichment ratio is at most 0.25.

Consider SGKH, for which the enrichment ratio is at most 0.25.

Consider VDSY, for which the enrichment ratio was at most 0.25.

Regarding ELCR, the enrichment ratio was at most 0.25.

DCKP: the enrichment ratio was at most 0.25.

Turning to MYPK, the enrichment ratio was at most 0.25.

Regarding EFWG, the enrichment ratio was at most 0.25.

Turning to AFDK, the enrichment ratio is at most 0.25.

For FLSH, the enrichment ratio is at most 0.25.

For MHCH, the enrichment ratio was at most 0.25.

On to SEFH, for which the enrichment ratio came to 4.4.

Turning to EFPG, the enrichment ratio is at most 0.25.

As for REIT, the enrichment ratio was at most 0.25.

Take HGRF: the enrichment ratio was at most 0.25.

Regarding SGWM, the enrichment ratio came to 9.28.

Turning to TGVQ, the enrichment ratio was found to be 7.73.

Regarding SGGG, the enrichment ratio was at most 0.25.

On to SGVM, for which the enrichment ratio stood at 13.3.

For SGVQ, the enrichment ratio was found to be 20.5.

Take SGGM: the enrichment ratio is 8.79.
